Here are results for 19 compounds from PubChem BioAssay.

Some of the results follow. Unmarked numbers belong to inactive results. Calls of active or inactive are those of the source.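 How the source made its calls, unless noted: active means activation above the mean of DMSO-only control wells plus 3 SD (cut at about 18% in these data); inactive means the rest.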

For one experiment, the target named is Sphingosine 1-phosphate receptor 1 (Homo sapiens) (UniProt P21453). Briefly: blockade of human S1P1 receptor – cell-based, counter-screen for S1P4 antagonist project (AID 1564; in the data active means inhibition above about 40%;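 further: receptor stimulated with S1P near its EC80; 0% = agonist stimulated wells and 100% = vehicle only wells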). Conditions: cell-based S1P1 antagonist counterscreen, at 4.98 µM, stronger effect = higher value. In general terms: The purpose of a counterscreen is to sort out artefacts and off-target activity.
Sphingosine 1-phosphate receptor 1 (Homo sapiens), sequence (P21453 whole entry, looked up): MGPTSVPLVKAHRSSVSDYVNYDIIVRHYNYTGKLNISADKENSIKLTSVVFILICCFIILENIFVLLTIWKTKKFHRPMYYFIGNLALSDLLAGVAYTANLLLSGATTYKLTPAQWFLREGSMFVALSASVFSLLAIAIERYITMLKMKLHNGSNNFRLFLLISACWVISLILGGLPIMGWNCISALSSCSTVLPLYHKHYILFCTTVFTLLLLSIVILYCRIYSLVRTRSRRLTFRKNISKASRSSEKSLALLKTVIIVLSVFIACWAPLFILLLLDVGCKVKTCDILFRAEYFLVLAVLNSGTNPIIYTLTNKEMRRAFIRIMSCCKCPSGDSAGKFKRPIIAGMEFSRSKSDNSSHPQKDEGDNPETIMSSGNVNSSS
By inhibition is commonly meant the change of the read-out against control, counted positive when it falls. With `O=C(/C=C/c1ccc(Cl)c([N+](=O)[O-])c1)c1ccc(O)cc1`, the inhibition was 14.6%.
The same measure, in the same setting: as for `Cc1cccc(NC(=O)c2ccc([N+](=O)[O-])o2)c1`, the figure is 20.2%.
Regarding `C[C@@H](NC(=O)OC(C)(C)C)c1nnc(S(=O)(=O)Cc2ccccc2)o1`, the inhibition was 36.6%.
In the case of `CC1CC(C)CN(S(=O)(=O)c2cccc(C(=O)N3C(=O)c4cccc(N)c4C3=O)c2)C1` (stereo not given), the inhibition is 8.25%.
Same read-out and setting: for `CC1CC2=C(CC1/C=N/NC(N)=S)C(C)(C)CCC2` (stereo not given) the value was 7.02%.
The same measure, in the same setting: as for `O=C(Nc1ccccc1)c1nnsc1S(=O)(=O)c1ccc(Cl)cc1`, the figure is 37.5%.
On the same count and under the same terms, as for `Nc1nonc1-c1nc2ccccc2n1Cc1ccc(F)cc1`, the figure is 33%; as for `O=C1C=C(c2ccc(Cl)cc2)C(=O)N1Nc1ccccc1`, 63% (active).

Another experiment deals with Neuropeptide Y receptor type 1 (Homo sapiens) (UniProt P25929). The experiment can be described thus: human Y1 receptor positive modulation or activation – cell-based, fluorescence, counter-screen for NPY-Y2 potentiator project (AID 1651; in the data active means activation above about 45%;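 further: cells stimulated with submaximal NPY then isoproterenol with phosphodiesterase inhibitor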). As to conditions: Y1 HEK293-CNG cells, membrane potential fluorescence; at 3.6 µM; stronger effect = higher value.
Neuropeptide Y receptor type 1 (Homo sapiens), sequence (P25929 whole entry, looked up): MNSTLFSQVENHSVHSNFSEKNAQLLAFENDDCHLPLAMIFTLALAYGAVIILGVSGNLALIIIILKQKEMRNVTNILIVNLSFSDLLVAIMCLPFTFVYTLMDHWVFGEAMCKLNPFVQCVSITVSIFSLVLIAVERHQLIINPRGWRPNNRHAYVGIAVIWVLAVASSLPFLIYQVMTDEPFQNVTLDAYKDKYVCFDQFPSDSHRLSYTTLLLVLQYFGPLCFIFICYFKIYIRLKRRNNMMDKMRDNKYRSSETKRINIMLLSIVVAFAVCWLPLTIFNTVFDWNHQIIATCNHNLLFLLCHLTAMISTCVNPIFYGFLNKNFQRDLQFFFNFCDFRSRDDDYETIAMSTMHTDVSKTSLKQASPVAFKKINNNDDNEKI
Take `CN(C)c1ccc(CNC2C3CC4CC(C3)CC2C4)cc1` (stereo not given): the activation was -7.77%.
On the same count and under the same terms, as for `N/C(=N\S(=O)(=O)c1cc(C(F)(F)F)cc(C(F)(F)F)c1)c1cccs1`, the figure is 29.6%.
Still for that read-out and setting: as for `O=C1NC(c2ccc(-c3ccccc3[N+](=O)[O-])o2)C(C(=O)c2ccc(Cl)cc2)C(O)(C(F)(F)F)N1` (stereo not given), the figure is 38.7%; as for `O=C(NCc1ccccc1)c1ccc(S(=O)(=O)Nc2cccc(C(F)(F)F)c2)cc1`, 17%; as for `COc1cc(NC(=O)c2ccccc2NS(=O)(=O)c2ccc(Cl)s2)cc(OC)c1`, -30.1%.
Same read-out and setting: for `CN(Cc1ccccc1)C(=O)CCNC(=O)Cn1cnc2ccccc2c1=O` the value was 33.4%; for `O=C(Nc1sc2c(c1-c1nc3ccccc3[nH]1)CCCC2)C1CC1`, 30.4%; for `Cc1ccc(CCNC(=O)C2CCN(S(=O)(=O)N3CCCC3)CC2)cc1`, -6.28%.
For the compound `CC(Nc1ccccc1)c1cccnc1` (stereo not given), the activation is -7.91%.
The same measure, in the same setting: as for `CC(=O)c1ccc2c(c1)OCCOCCOc1ccc(C(C)=O)cc1OCCOCCO2`, the figure is 25.9%; as for `COc1ccc2nc(NC(=O)NC3CCCCC3)sc2c1`, 66.1% (active).

For a further experiment the target is unchanged. Briefly: human Y1 receptor agonism, CNGC membrane potential – cell-based, fluorescence, selectivity assay for NPY-Y2 potentiator project (AID 1702).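 Further: cells stimulated with 1 µM isoproterenol plus the PDE inhibitor Ro 20-1724; 0% = isoproterenol with DMSO and no NPY and 100% = 40 nM NPY; Y1 agonists lower the membrane potential dye signal.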 Conditions: HEK293 Y1-CNGC, at 3.6 µM, stronger effect = higher value.
For the compound `CN(C)c1ccc(CNC2C3CC4CC(C3)CC2C4)cc1` (stereo not given), the activation was -11.2%.
On the same count and under the same terms, as for `N/C(=N\S(=O)(=O)c1cc(C(F)(F)F)cc(C(F)(F)F)c1)c1cccs1`, the figure is 15.7%; as for `O=C1NC(c2ccc(-c3ccccc3[N+](=O)[O-])o2)C(C(=O)c2ccc(Cl)cc2)C(O)(C(F)(F)F)N1` (stereo not given), 30.5% (active); as for `O=C(NCc1ccccc1)c1ccc(S(=O)(=O)Nc2cccc(C(F)(F)F)c2)cc1`, 12%.
The same measure, in the same setting: as for `COc1cc(NC(=O)c2ccccc2NS(=O)(=O)c2ccc(Cl)s2)cc(OC)c1`, the figure is -29%.
On the same count and under the same terms, for `CN(Cc1ccccc1)C(=O)CCNC(=O)Cn1cnc2ccccc2c1=O` the value was 11.4%; for `O=C(Nc1sc2c(c1-c1nc3ccccc3[nH]1)CCCC2)C1CC1`, 27.3% (active); for `Cc1ccc(CCNC(=O)C2CCN(S(=O)(=O)N3CCCC3)CC2)cc1`, -10.2%.
Consider `CC(Nc1ccccc1)c1cccnc1` (stereo not given), for which the activation is -5.76%.
For `CC(=O)c1ccc2c(c1)OCCOCCOc1ccc(C(C)=O)cc1OCCOCCO2`, the activation was 36.5% (active).
The same measure, in the same setting: for `COc1ccc2nc(NC(=O)NC3CCCCC3)sc2c1` the value was 72.5% (active).
